Results on 68 molecules are retold here after PubChem BioAssay AID504832 (National Center for Advancing Translational Sciences (NCATS), 2011).

The campaign covered roughly 310,000 compounds. About 18,000 (5.8%) were called active. Where a call stands in place of a potency, no number is given. Inconclusive results (about 22%) are left out. The sample holds actives, similar compounds and a random draw of the others, so the mix is not that of the screen. Calls come from the whole dose curve; as a rule, active = well fitted inhibition curve with a large enough effect; inconclusive = small, poorly fitted or top-dose-only effect, or another doubt; inactive = no such curve, though single readings can be large or run the other way.
Potency is the fitted concentration of half-maximal effect.

This assay is described as follows: Primary qHTS for delayed death inhibitors of the malarial parasite plastid, 48 hour incubation. Particulars: P. falciparum luciferase growth in erythrocytes; series mostly up to 28.7 µM. A digest of the protocol: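 Cell-based growth assay: transgenic P. falciparum expressing firefly luciferase, cultured in red cells within RPMI 1640 containing 0.5% w/v Albumax, 24 mM bicarbonate and gentamycin. A drop in luciferase activity indicates inhibition.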
Regarding `Cc1ccc2nc(-c3ccccn3)cc(C(=O)Nc3ccc4c(c3)OCO4)c2c1`, the Potency result is “inactive”.

Take `CCOC(=O)C1CCN(Cc2nnc(-c3cccc(Br)c3)o2)CC1`: the Potency result is “inactive”.

In the case of `CCOc1ccc(NC(=S)N2CCC(N(C)CC3CCCO3)CC2)cc1` (stereo not drawn), the Potency result is “inactive”.

Turning to `CCS(=O)(=O)N1CCN(C(=O)c2cccs2)CC1`, the Potency entry was “inactive”.

On to `CC1=C(C(N)=O)C(c2ccc(Br)cc2)n2ncnc2N1` (stereo not drawn), for which the activity change, negative = inhibition was 5.11% [at 0.00184 µM] (inactive).

With `Cc1noc(C)c1CCC(=O)N1CCCC(CO)(Cc2ccccc2)C1` (stereo not drawn), the Potency result was “inactive”.

As for `O=c1cc(Cl)c2ccccc2n1-c1ccccc1`, the activity change, negative = inhibition was -0.654% [at 0.00184 µM] (inactive).

On to `Cc1cccc(NC(=O)C2CCN(C(=O)NC3CCCCC3)CC2)c1`, for which the Potency result is “inactive”.

For `COc1cc(CN2CCCN(C)CC2)c([N+](=O)[O-])cc1OC`, the Potency entry is “inactive”.

With `O=C(CC(n1cncn1)C(Cl)(Cl)Cl)c1ccc([N+](=O)[O-])cc1` (stereo not drawn), the activity change, negative = inhibition was -32.2% [at 0.00184 µM] (inactive).

With `CN(CC(=O)Nc1c(Cl)cccc1Cl)C(=O)CNC(=O)C1CCCCC1`, the Potency entry was “inactive”.

Consider `COc1ccc(C2=NN(C(=O)c3ccccc3C(=O)O)C(c3ccccc3O)C2)cc1` (stereo not drawn), for which the Potency entry was “inactive”.

On to `C=CCn1c(CCc2ccc(OC(C)C)cc2)n[nH]c1=S`, for which the Potency entry is “inactive”.

Take `c1ccc(-c2cn3cccnc3n2)cc1`: the Potency entry was “inactive”.

Take `O=C(c1ccc(-n2cnnn2)cc1)N1CCN(C(c2ccccc2)c2ccccc2)CC1`: the Potency is 2.62 µM (active).

As for `O=C(NNC(=S)NCc1ccccc1)c1ccc(OC(F)F)cc1`, the Potency result was “inactive”.

Take `O=C(Nc1ccc(Cl)cc1)c1cccc(OC(=S)N2CCOCC2)c1`: the Potency entry was “inactive”.

With `COc1ccc(N2CCC(N3CCN(C)C(CCO)C3)CC2)cc1` (stereo not drawn), the Potency result was “inactive”.

Take `Cn1nc(C(F)(F)F)c(C(=O)Nc2cccc(C(F)(F)F)c2)c1SCc1ccc(Cl)cc1`: the Potency was 1.85 µM (active).

Turning to `COc1ccc(S(=O)(=O)N2CCOCC2)cc1NC(=O)CSc1cc(C)ccc1C`, the Potency result is “inactive”.

For the molecule `Cc1oc(-c2ccccc2F)nc1CS(=O)CC(=O)NCCN1CCCCC1C` (stereo not drawn), the Potency entry is “inactive”.

In the case of `CC(=O)Nc1ccc(Nc2cc(C)nc(Nc3ccc(NC(C)=O)cc3)n2)cc1`, the Potency was 1.65 µM (active).

Regarding `Cc1ccc(NC(=O)C2CCN(S(=O)(=O)c3ccc4c(c3)NC(=O)CO4)CC2)cc1C`, the Potency entry was “inactive”.

Turning to `Cc1ccc(N(C(=O)c2snc(C(N)=O)c2N)C(C(=O)NCC2CCCO2)c2c[nH]c3ccccc23)cc1` (stereo not drawn), the Potency is 7.38 µM (active).

In the case of `COc1ccc(C(=O)N2CCCC(C(=O)c3ccccc3OC)C2)cc1OC` (stereo not drawn), the Potency entry is “inactive”.

`CCOc1ccc(/C=N\NC(=O)c2c(C)nc3cc(C)ccn23)cc1`: the Potency entry is “inactive”.

Consider `COc1ccc(CNC(=O)COc2ccccc2C(=O)c2cnn(-c3ccccc3)c2)cc1OC`, for which the Potency entry is “inactive”.

On to `O=C(NNc1c2ccccc2nc2ccccc12)c1cc2ccccc2cc1O`, for which the Potency was 11.7 µM (active).

Turning to `Cc1ccc2nc(Nc3ccccc3O)nc(-c3ccccc3)c2c1`, the Potency was 13.1 µM (active).

Take `COc1cccc(N2CC(NC(=O)c3ccc4ccccc4c3)CC2=O)c1` (stereo not drawn): the Potency result is “inactive”.

Consider `CCCCn1c(N)c(N(CCC(C)C)C(=O)COC(=O)c2cccnc2OCC)c(=O)[nH]c1=O`, for which the Potency result was “inactive”.

Regarding `COc1ccc(/C=C/C(=O)c2ccc(OC)cc2O)cc1`, the Potency entry was “inactive”.

As for `OC(COc1ccccc1)Cn1cc(Br)cn1` (stereo not drawn), the Potency entry was “inactive”.

For `Cc1noc(C)c1CSCC(=O)Nc1ccc(Br)cc1Cl`, the Potency result is “inactive”.

Turning to `O=C(O)c1ccccc1CSc1nc2ccccc2s1`, the Potency result was “inactive”.

As to `N=c1c2c(-c3ccccc3)c(-c3ccccc3)n(Cc3ccccc3)c2ncn1CCCO`, the Potency is 2.33 µM (active).

With `CC1CCc2sc(C(=O)N/N=C/C3CCCCC3)cc2C1` (stereo not drawn), the Potency entry is “inactive”.

For `CC(C)CCN1CCN=C1N(C)C`, the Potency entry is “inactive”.

`CCOC(=O)c1cc(=O)c2ccc(OCc3ccccc3)cc2o1`: the Potency entry is “inactive”.

With `Cc1cc(C)c2nc(-c3ccco3)cc(C(=O)O)c2c1`, the Potency entry is “inactive”.

In the case of `Cc1cc(C)n2nc(C(=O)OC(C)C(=O)c3cc(C)c(C)cc3C)nc2n1` (stereo not drawn), the Potency entry is “inactive”.

As to `Cc1nn(CCCC(=O)NCc2ccccc2Cl)c(=O)c2nccn12`, the Potency entry is “inactive”.

On to `CCCN1C(=O)C(Cc2nc3ccccc3c(=O)n2-c2ccccc2)c2cc(C)ccc21` (stereo not drawn), for which the Potency was 13.1 µM (active).

For the molecule `CC1=C(C/C=C(\C)CCCC(C)CCCC(C)CCCC(C)C)C(=O)c2ccccc2C1=O` (stereo not drawn), the Potency is 10.7 µM (active).

`O=C1/C(=C/c2ccc(F)cc2)SC(=S)N1CCCC(=O)N1CCCCC1CCO` (stereo not drawn): the Potency is 11.7 µM (active).

Turning to `COc1cnc(-c2ccccn2)nc1Oc1ccc(C(C)(C)C)cc1`, the Potency was 1.65 µM (active).

On to `O=C(NCCN1CCN(Cc2ccccc2)CC1)c1cc2c(=O)[nH]c3ccccc3c2s1`, for which the Potency was 10.4 µM (active).

Regarding `COc1ccc(-c2nc(CS(=O)(=O)CC(=O)NCc3cccc(Br)c3)c(C)o2)cc1`, the Potency result is “inactive”.

Regarding `CC(=O)Nc1ccc(N2C(=O)CC(Sc3nccc(C)n3)C2=O)cc1` (stereo not drawn), the Potency entry was “inactive”.

Take `CC(C)(C)N(Cc1ccccc1)C(=O)c1ccncc1`: the Potency result is “inactive”.

For the molecule `Cc1ccc(C(=O)NCCN2CCOCC2)cc1C`, the Potency entry was “inactive”.

Regarding `CN(C1CCS(=O)(=O)C1)S(=O)(=O)c1ccc2ccccc2c1` (stereo not drawn), the Potency result is “inactive”.

As for `COc1ccccc1NC(=S)NC(=O)C(C)C`, the Potency entry is “inactive”.

As to `CCCCC(=O)Nc1c2c(nn1-c1ccc([N+](=O)[O-])cc1)CS(=O)(=O)C2`, the Potency entry is “inactive”.

On to `CC(OC(=O)c1cc2ccccc2o1)C(=O)Nc1ccc(N2CCOCC2)cc1` (stereo not drawn), for which the Potency entry was “inactive”.

Turning to `COc1ccc(C(=O)NC(=S)N2CCCCC2c2cccnc2)cc1OC` (stereo not drawn), the Potency entry was “inactive”.

For `Cc1ccc(C(=O)NC2CCN(C(=O)Nc3ccccc3Cl)CC2)cc1`, the Potency result is “inactive”.

`Cc1c(CCC(=O)O)c(=O)oc2cc(OCc3ccc(Br)cc3)ccc12`: the Potency result is “inactive”.

Consider `CC(CN1CCC(n2nccc2NC(=O)C2CCCC2)CC1)c1ccccc1` (stereo not drawn), for which the Potency entry was “inactive”.

Turning to `COc1ccccc1C(=O)NCCC(=O)NC1=NCCS1`, the Potency result was “inactive”.

On to `COc1ccc(N2C(=O)c3ccccc3NC2c2ccc(OC)c(CN3CCOCC3)c2)cc1` (stereo not drawn), for which the Potency entry was “inactive”.

Take `CC(=O)Nc1ccc(NC(=O)C2CCCN2S(=O)(=O)c2cccc(C(F)(F)F)c2)cc1` (stereo not drawn): the Potency entry was “inactive”.

Take `CCCCN(C(=O)C1CCC1)c1c(N)n(Cc2ccccc2)c(=O)[nH]c1=O`: the Potency entry was “inactive”.

Take `CCOC(=O)c1nnn2c3ccccc3c(=O)n(C)c12`: the Potency result is “inactive”.

With `CCCCC(=O)Nc1ccc(C(=O)Nc2cc(C(F)(F)F)ccc2Cl)cc1`, the Potency entry was “inactive”.

Take `COc1ccc(C(CNC(=O)c2cc3c(s2)CCCC3)N2CCOCC2)cc1` (stereo not drawn): the Potency entry is “inactive”.

Turning to `COc1ccc(Cl)cc1C(=O)OCC(=O)NCc1cccs1`, the Potency result is “inactive”.

In the case of `CCc1cccc(CC)c1NC(=O)COc1ccccc1C(=O)c1cc(C#N)c(=O)n(C2CCCCC2)c1`, the Potency is 5.86 µM (active).
